For 21 molecules, growth inhibition results are on record in PubChem BioAssay (NCI).

Experiment [1] is described as follows: NCI Yeast Anticancer Drug Screen. Data for the rad50 strain (AID 155).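 Note: 0% = growth of vehicle-only cultures of the same strain.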 The note with it: S. cerevisiae rad50 strain growth inhibition; at 50.0 µM; hits give high values. Put shortly: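 Genetically altered yeast (DNA repair pathway); compound treatment; growth inhibition vs vehicle ctrl.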
Experiment [2] is described as follows: NCI Yeast Anticancer Drug Screen. Data for the mec2-1 strain (AID 157). The note with it: S. cerevisiae mec2-1 strain, at 50.0 µM, hits give high values. Put shortly:
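Vehicle-treated cultures served as reference for growth inhibition of compound-exposed mec2-1 yeast.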

Experiment [3] is described as follows: NCI Yeast Anticancer Drug Screen. Data for the sgs1 mgt1 strain (AID 161).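 Note: 0% = growth of cultures given vehicle only.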 The note with it: S. cerevisiae sgs1 mgt1 strain, at 50.0 µM, hits give high values. Put shortly:
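Genetically altered yeast, compound exposure, growth inhibition relative to vehicle.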

Experiment [4] is described as follows: NCI Yeast Anticancer Drug Screen. Data for the cln2 rad14 strain (AID 165).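 Note: 0% = growth equal to vehicle treated cultures.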 To be noted: S. cerevisiae cln2 rad14 strain, at 50.0 µM, hits give high values. In short, it runs like this: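 Each compound was tested on cln2 rad14 yeast. Inhibition of growth was calculated against vehicle-exposed controls.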
The nature of experiment [5]: NCI Yeast Anticancer Drug Screen. Data for the bub3 strain (AID 167). The note with it: S. cerevisiae bub3 mutant strain, at 50.0 µM, hits give high values. In short, it runs like this: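 Yeast carrying a defined mutation is treated with each compound, and growth is compared with that of vehicle-exposed cells to give inhibition.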
Experiment [6] can be described thus: NCI Yeast Anticancer Drug Screen. Data for the mlh1 rad18 strain (AID 175). To be noted: S. cerevisiae mlh1 rad18 strain growth inhibition; at 50.0 µM; hits give high values. In short, it runs like this: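 Vehicle-treated cultures served as the reference for growth inhibition in a yeast strain carrying DNA damage repair alterations exposed to each compound.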

The panel holds about 79,000 compounds, 15% with a hit somewhere; the sample as a whole holds those more often. Unmarked numbers belong to inactive results. Activity calls are given as the source filed them. Cut-off read from the data, not from the text of the source: active = growth inhibition above about 70%; inactive = the rest.

Regarding `COc1ccc(C2c3cc4c(cc3OC(C)(O)C2C)OCO4)c(OC)c1OC` (stereo unspecified), the growth inhibition was 3.45% in experiment [1]; 5.7% in experiment [2]; -1.4% in experiment [3]; -9.25% in experiment [4]; -5.1% in experiment [5]; 18.9% in experiment [6].
`N#C/C(=C\c1ccc2[nH]ccc2c1)C(=O)NCCCCNC(=O)/C(C#N)=C/c1ccc2[nH]ccc2c1`: the growth inhibition in experiment [1] was 5.35%; in experiment [2] it was 23.2%; in experiment [3], 10.4%; in experiment [4] it was -21.4%; in experiment [5], 9.65%; in experiment [6], 5.7%.
As for `Nc1ccc(S(=O)(=O)NNc2nc(N3CCCCC3)nc(N3CCCCC3)n2)cc1`, the growth inhibition in experiment [1] was -1.3%; in experiment [2], 1.95%; in experiment [3] it was 10.2%; in experiment [4], 7.9%; in experiment [5], -11.7%; in experiment [6], -5%.
Regarding `Cc1nc(N)c(N=O)c(=O)[nH]1`, the growth inhibition in experiment [1] was 13.2%; in experiment [2], 8.75%; in experiment [3] it was 14.2%; in experiment [4], 9.5%; in experiment [5], 10.9%; in experiment [6] it was 7.35%.
For `Nc1nc(SCC(=O)c2ccc(F)cc2)sc1C(=O)c1ccc(F)cc1`, the growth inhibition in experiment [1] was -9.75%; in experiment [2], 6.9%; in experiment [3], 1.4%; in experiment [4] it was 1.3%; in experiment [5], -0.9%; in experiment [6], 14%.
For `Cc1ccc(S(=O)(=O)OCOS(=O)(=O)c2ccc(C)cc2)cc1`, the growth inhibition is 23.1% in experiment [1]; 22.2% in experiment [2]; 4.95% in experiment [3]; 3.15% in experiment [4]; -34.4% in experiment [5]; -25.2% in experiment [6].
For the molecule `CC/C(=C/CO)c1ccccc1`, the growth inhibition in experiment [1] is 46.5%; in experiment [2] it was 5.65%; in experiment [3], 17.6%; in experiment [4], 6.05%; in experiment [5] it was 10.8%; in experiment [6], 36.4%.
With `Cc1cccc(C)c1NC(=O)C1=NC(=S)NC(c2ccccc2)C1c1nc2ccccc2s1` (stereo unspecified), the growth inhibition in experiment [1] was -5.7%; in experiment [2], -19%; in experiment [3] it was -15.4%; in experiment [4] it was 10.2%; in experiment [5], -0.85%; in experiment [6] it was -1.1%.
For the molecule `CCOC(=O)C1(C)CCc2sc(N)c(C#N)c21` (stereo unspecified), the growth inhibition in experiment [1] was -29.2%; in experiment [2] it was -2.4%; in experiment [3], 3.75%; in experiment [4], -10.8%; in experiment [5], 2.8%; in experiment [6], -8.5%.
Take `CC(C(c1ccccc1)C(Br)C(=O)c1ccccc1)[N+](=O)[O-]` (stereo unspecified): the growth inhibition in experiment [1] is 96.5% (active); in experiment [2] it was 93.2% (active); in experiment [3] it was 95% (active); in experiment [4], 87.3% (active); in experiment [5], 96.5% (active); in experiment [6], 94.7% (active).
`CC(OC(=O)CC(c1ccccc1)N1CCCCC1)c1ccccc1` (stereo unspecified): the growth inhibition in experiment [1] is 64.7%; in experiment [2] it was 1.3%; in experiment [3], 41.1%; in experiment [4] it was 5.3%; in experiment [5], 57.5%; in experiment [6], 33.9%.
In the case of `Cn1c(=O)n(C2(C)CSC2)c2ccccc21`, the growth inhibition in experiment [1] is -27.2%; in experiment [2], -14.6%; in experiment [3] it was -46.1%; in experiment [4], -3.95%; in experiment [5], -3.35%; in experiment [6], -33.9%.
Consider `CC1(C)OC2OC(COC(=O)c3ccc([N+](=O)[O-])cc3)C3OC(C)(C)OC3C2O1` (stereo unspecified), for which the growth inhibition is -13.6% in experiment [1]; -8.45% in experiment [2]; -8.85% in experiment [3]; -28.1% in experiment [4]; 0.85% in experiment [5]; -25.4% in experiment [6].
Turning to `CC(C)C(CN)(C(C)C)C(C)C`, the growth inhibition was 2.35% in experiment [1]; 9.65% in experiment [2]; -8.65% in experiment [3]; 8.55% in experiment [4]; 5.3% in experiment [5]; -8.6% in experiment [6].
Take `Cc1[nH]n(-c2ccccc2)c(=S)c1C(=O)c1ccccc1`: the growth inhibition is -11.7% in experiment [1]; 1.05% in experiment [2]; 2.55% in experiment [3]; 1.7% in experiment [4]; 2.25% in experiment [5]; 0.45% in experiment [6].
For `CCCCN(CCCC)CC(O)c1c2cccc(Cl)c2cc2c(Cl)cccc12` (stereo unspecified), the growth inhibition in experiment [1] was 98.9% (active); in experiment [2], 99.5% (active); in experiment [3], 78.6% (active); in experiment [4], 93.3% (active); in experiment [5], 98.8% (active); in experiment [6] it was 99.1% (active).
In the case of `CC#CC(O)(C(=O)OC1CCCN(C)C1)C1=CC=CCC1` (stereo unspecified), the growth inhibition in experiment [1] was 11.7%; in experiment [2], 8.25%; in experiment [3], 13.2%; in experiment [4], 5%; in experiment [5], -1.75%; in experiment [6], 27.4%.
On to `O=P(Nc1ccc(Cl)cc1)(c1ccc(Cl)cc1)c1ccc(Cl)cc1`, for which the growth inhibition in experiment [1] is 17.6%; in experiment [2] it was 6.05%; in experiment [3] it was 4.05%; in experiment [4], -16.1%; in experiment [5], -0.15%; in experiment [6], 20.9%.
As for `CNc1nc2c(C)ccc3nc(N(C)C)nc-3c2n1C`, the growth inhibition was 0.6% in experiment [1]; -22.2% in experiment [2]; 4.4% in experiment [3]; 16.4% in experiment [4]; 20.1% in experiment [5]; 14.8% in experiment [6].
Regarding `CC1(C)C2CCC13CS(=O)(=O)N1O[C@]13C(=O)O2` (stereo partly specified), the growth inhibition was 19.3% in experiment [1]; 2.7% in experiment [2]; 6.55% in experiment [3]; 15.1% in experiment [4]; -1.05% in experiment [5]; 31.9% in experiment [6].
With `COC(=O)Cc1cccc2c(=O)c(S(=O)(=O)NC(=O)Nc3ccc(Cl)cc3)c(-c3ccccc3)oc12`, the growth inhibition in experiment [1] is 20.9%; in experiment [2], 23.1%; in experiment [3] it was 31.6%; in experiment [4] it was 50.4%; in experiment [5], 35.4%; in experiment [6] it was 17.8%.
